Assay results as given in PubChem BioAssay AID1159580 (chemical genetic matrix, 2015).
Where “and” joins values, the source holds several entries; their conditions need not be identical. Identical values can stand only once. Out of some 5,500 compounds screened, about 2,000 (36%) were called active. Inconclusive results (about 18%) are left out. Cut-off read from the data, not from the text of the source: active = normalized growth mostly below about 0.91 (no sharp cut-off); inconclusive = no clear call, values can overlap the other calls; inactive = mostly above about 0.92. Some of the results follow.

Experiment: chemical genetic growth profiling, strain panel (AID 1159580);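 note: tested at 20 µM; growth read once vehicle control cultures reached saturation at 30 °C; 1 = growth at the plate median or of vehicle wells; lower values mean less growth of the strain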
Conditions: growth OD

Measured: normalized growth

COc1ccc2[nH]cc(CCNC(C)=O)c2c1
inactive: S. cerevisiae deletion strains, locus YJR075W, strain HOC1, active compounds read low 1.07 | S. cerevisiae deletion strains, locus YKL009W, strain mrt4, active compounds read low 1.01 | S. cerevisiae deletion strains, locus YKL068W, active compounds read low 1.01 | S. cerevisiae deletion strains, locus YKL085W, strain MDH1 (second series), active compounds read low 1.01 | S. cerevisiae deletion strains, locus YKL085W, strain MDH1, active compounds read low 1.01 | S. cerevisiae deletion strains, locus YKL160W, strain elf1, active compounds read low 0.979 | S. cerevisiae deletion strains, locus YKL190W, strain CNB1, active compounds read low 1 | S. cerevisiae deletion strains, locus YKR001C, strain vps1, active compounds read low 1.03 | S. cerevisiae deletion strains, locus YKR026C, strain gcn3, active compounds read low 0.97 | S. cerevisiae deletion strains, locus YKR091W, strain srl3, active compounds read low 0.969 | S. cerevisiae deletion strains, locus YLL001W, strain dnm1, active compounds read low 0.971 | S. cerevisiae deletion strains, locus YLL026W, active compounds read low 0.979 | S. cerevisiae deletion strains, locus YLL041C, strain sdh2, active compounds read low 0.977 | S. cerevisiae deletion strains, locus YLR027C, strain aat2, active compounds read low 0.975 | S. cerevisiae deletion strains, locus YLR039C, strain RIC1, active compounds read low 1.04 | S. cerevisiae deletion strains, locus YLR058C, strain SHM2, active compounds read low 1.01 | S. cerevisiae deletion strains, locus YLR102C, strain apc9, active compounds read low 1.03 | S. cerevisiae deletion strains, locus YLR113W, strain HOG1, active compounds read low 1 | S. cerevisiae deletion strains, locus YLR221C, strain rsa3, active compounds read low 0.969 | S. cerevisiae deletion strains, locus YLR258W, strain gsy2, active compounds read low 0.973 | S. cerevisiae deletion strains, locus YLR262C, strain YPT6 (second series), active compounds read low 0.987 | S. cerevisiae deletion strains, locus YLR262C, strain YPT6, active compounds read low 1.02 | S. cerevisiae deletion strains, locus YLR268W, strain sec22, active compounds read low 1.03 | S. cerevisiae deletion strains, locus YLR320W, strain mms22, active compounds read low 0.955 | S. cerevisiae deletion strains, locus YLR330W, strain CHS5, active compounds read low 1.01 | S. cerevisiae deletion strains, locus YLR342W, strain FKS1 (second series), active compounds read low 1.01 | S. cerevisiae deletion strains, locus YLR342W, strain FKS1, active compounds read low 0.983 | S. cerevisiae deletion strains, locus YLR357W, strain rsc2, active compounds read low 0.93 | S. cerevisiae deletion strains, locus YLR370C, strain arc18, active compounds read low 0.974 | S. cerevisiae deletion strains, locus YLR371W, strain rom2, active compounds read low 1.02 | S. cerevisiae deletion strains, locus YLR384C, strain iki3, active compounds read low 0.951 | S. cerevisiae deletion strains, locus YLR418C, strain cdc73, active compounds read low 1.05 | S. cerevisiae deletion strains, locus YML016C, strain PPZ1, active compounds read low 1.01 | S. cerevisiae deletion strains, locus YML032C, strain rad52, active compounds read low 1.03 | S. cerevisiae deletion strains, locus YML120C, strain ndi1, active compounds read low 0.982 | S. cerevisiae deletion strains, locus YML124C, strain tub3, active compounds read low 1.02 | S. cerevisiae deletion strains, locus YMR058W, strain fet3, active compounds read low 0.974 | S. cerevisiae deletion strains, locus YMR078C, strain ctf18, active compounds read low 1.03 | S. cerevisiae deletion strains, locus YMR125W, strain sto1, active compounds read low 0.956 | S. cerevisiae deletion strains, locus YMR129W, active compounds read low 0.977 | S. cerevisiae deletion strains, locus YMR205C, strain PFK2, active compounds read low 0.979 | S. cerevisiae deletion strains, locus YMR223W, strain ubp8, active compounds read low 1.03 | S. cerevisiae deletion strains, locus YMR231W, strain pep5, active compounds read low 0.957 | S. cerevisiae deletion strains, locus YMR263W, strain SAP30, active compounds read low 1.01 | S. cerevisiae deletion strains, locus YMR307W, strain GAS1, active compounds read low 1.05 and 0.978 | S. cerevisiae deletion strains, locus YNL067W, strain RPL9B, active compounds read low 1.01 | S. cerevisiae deletion strains, locus YNL071W, strain lat1, active compounds read low 0.975 | S. cerevisiae deletion strains, locus YNL128W, strain TEP1, active compounds read low 1.02 | S. cerevisiae deletion strains, locus YNL153C, strain GIM3, active compounds read low 1.01 | S. cerevisiae deletion strains, locus YNL175C, strain NOP13, active compounds read low 1.02 | S. cerevisiae deletion strains, locus YNL183C, strain NPR1, active compounds read low 0.942 | S. cerevisiae deletion strains, locus YNL197C, strain WHI3, active compounds read low 1.01 | S. cerevisiae deletion strains, locus YNL209W, strain ssb2, active compounds read low 0.971 | S. cerevisiae deletion strains, locus YNL224C, strain SQS1, active compounds read low 1 | S. cerevisiae deletion strains, locus YNL233W, strain BNI4, active compounds read low 1.02 | S. cerevisiae deletion strains, locus YNL248C, strain rpa49, active compounds read low 0.968 | S. cerevisiae deletion strains, locus YNL250W, strain rad50, active compounds read low 1.04 | S. cerevisiae deletion strains, locus YNL271C, strain bni1, active compounds read low 1.05 | S. cerevisiae deletion strains, locus YNL298W, strain CLA4, active compounds read low 1.03 | S. cerevisiae deletion strains, locus YNL307C, strain MCK1, active compounds read low 1.04 | S. cerevisiae deletion strains, locus YNL322C, strain KRE1 (second series), active compounds read low 0.968 | S. cerevisiae deletion strains, locus YNL322C, strain KRE1, active compounds read low 1 | S. cerevisiae deletion strains, locus YNR049C, strain mso1, active compounds read low 0.972 | S. cerevisiae deletion strains, locus YNR052C, strain pop2, active compounds read low 1.03 | S. cerevisiae deletion strains, locus YOL006C, strain TOP1, active compounds read low 1.07 | S. cerevisiae deletion strains, locus YOL012C, strain htz1 1.19 | S. cerevisiae deletion strains, locus YOL147C, strain pex11, active compounds read low 1.02 | S. cerevisiae deletion strains, locus YOR001W, strain rrp6, active compounds read low 0.988 | S. cerevisiae deletion strains, locus YOR061W, strain CKA2, active compounds read low 1.01 | S. cerevisiae deletion strains, locus YOR069W, strain VPS5, active compounds read low 0.997 | S. cerevisiae deletion strains, locus YOR070C, strain gyp1, active compounds read low 0.988 | S. cerevisiae deletion strains, locus YOR080W, strain dia2, active compounds read low 0.972 | S. cerevisiae deletion strains, locus YOR083W, strain WHI5 (second series), active compounds read low 1.01 | S. cerevisiae deletion strains, locus YOR083W, strain WHI5, active compounds read low 0.98 | S. cerevisiae deletion strains, locus YOR106W, strain vam3, active compounds read low 0.982 | S. cerevisiae deletion strains, locus YOR136W, strain idh2, active compounds read low 1.04 | S. cerevisiae deletion strains, locus YOR144C, strain elg1, active compounds read low 1.02 | S. cerevisiae deletion strains, locus YOR184W, strain ser1, active compounds read low 1.04 | S. cerevisiae deletion strains, locus YOR231W, strain MKK1, active compounds read low 1.02 | S. cerevisiae deletion strains, locus YOR265W, strain rbl2, active compounds read low 0.984 | S. cerevisiae deletion strains, locus YOR270C, strain vph1, active compounds read low 0.966 | S. cerevisiae deletion strains, locus YOR290C, strain snf2, active compounds read low 0.972 | S. cerevisiae deletion strains, locus YOR316C, strain cot1, active compounds read low 1.03 | S. cerevisiae deletion strains, locus YPL051W, strain arl3, active compounds read low 0.967 | S. cerevisiae deletion strains, locus YPL055C, strain LGE1, active compounds read low 1.04 | S. cerevisiae deletion strains, locus YPL078C, strain atp4, active compounds read low 0.977 | S. cerevisiae deletion strains, locus YPL106C, strain sse1, active compounds read low 0.978 | S. cerevisiae deletion strains, locus YPL240C, strain hsp82, active compounds read low 0.977 | S. cerevisiae deletion strains, locus YPL241C, strain CIN2, active compounds read low 1 | S. cerevisiae deletion strains, locus YPL256C, strain CLN2, active compounds read low 1.01 | S. cerevisiae deletion strains, locus YPR119W, strain clb2, active compounds read low 1.02 | S. cerevisiae deletion strains, locus YPR141C, strain kar3, active compounds read low 1.03 | S. cerevisiae deletion strains, locus YPR163C, strain tif3, active compounds read low 1.02 | S. cerevisiae deletion strains, locus YPR167C, strain met16, active compounds read low 1.03 | S. cerevisiae deletion strains, strain wtn01, active compounds read low 1.02 | S. cerevisiae strains, strain wild type, active compounds read low 1.01
